# Compound activity (PubChem BioAssay)
# Most compounds without a hit are left out; they make up all but 1.4% or so of the library.
# BJeLR viability: BJeLR cell viability loss | BJeLR (HRASV12) viability, CellTiter-Glo ATP luminescence, 48 h | inhibition, % (no concentration beside the values) | hit rate 0.17% among 300,000 | AID 1554; in the data active = inhibition above about 50%
# Mtb hypoxia rep: reduces hypoxia-regulated biosensor signal in M. tuberculosis; M. tuberculosis hypoxia-regulated fluorescent reporter, fluorescence; fluorescence inhibition, % (no concentration beside the values); hit rate 0.1% among 300,000; AID 1159583; in the data active = fluorescence inhibition mostly above about 23%, no sharp cut-off; inactive = mostly below about 17%
# SARS 3CLpro inh: SARS-CoV 3CLpro protease inhibition; recombinant SARS-CoV 3CLpro, quenched FRET peptide cleavage; AID 1706; inhibition, % at 6 µM; hit rate 0.14% among 290,000; in the data active = inhibition above about 12%
# RecA intein inh: blocks M. tuberculosis RecA intein splicing. hit rate 0.75% among 290,000. inhibition, % (no concentration beside the values). AID 2221. cell-free RecA intein splicing, fluorescence. P9WHJ3; in the data active = inhibition above about 30%;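 also: 0% = vehicle wells and 100% = reference inhibitor control wells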
# Target sequence (P9WHJ3 whole entry, looked up): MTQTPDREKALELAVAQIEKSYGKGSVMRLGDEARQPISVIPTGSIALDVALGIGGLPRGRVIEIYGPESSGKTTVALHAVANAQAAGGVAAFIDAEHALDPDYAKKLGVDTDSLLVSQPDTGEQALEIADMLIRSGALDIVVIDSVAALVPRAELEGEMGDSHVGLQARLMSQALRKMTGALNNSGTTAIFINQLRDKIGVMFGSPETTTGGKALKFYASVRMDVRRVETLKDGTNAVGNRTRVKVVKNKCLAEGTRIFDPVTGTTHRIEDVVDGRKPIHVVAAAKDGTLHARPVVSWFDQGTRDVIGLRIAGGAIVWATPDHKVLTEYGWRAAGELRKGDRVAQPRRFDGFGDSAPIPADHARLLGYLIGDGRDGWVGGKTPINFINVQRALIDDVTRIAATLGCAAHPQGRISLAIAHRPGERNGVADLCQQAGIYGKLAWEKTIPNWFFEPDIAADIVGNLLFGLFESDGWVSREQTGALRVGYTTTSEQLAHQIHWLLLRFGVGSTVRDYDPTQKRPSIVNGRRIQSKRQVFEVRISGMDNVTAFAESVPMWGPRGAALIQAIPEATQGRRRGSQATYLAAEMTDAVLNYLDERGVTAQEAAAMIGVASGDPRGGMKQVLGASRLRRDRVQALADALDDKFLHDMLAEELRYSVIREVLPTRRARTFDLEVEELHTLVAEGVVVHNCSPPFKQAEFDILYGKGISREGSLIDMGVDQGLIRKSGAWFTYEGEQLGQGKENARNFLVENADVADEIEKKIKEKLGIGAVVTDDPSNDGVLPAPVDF
# PrP 5UTR inh: suppresses PrP 5' UTR mRNA reporter expression; inhibition, % (concentration not given with the values); cell-based PrP 5' UTR mRNA reporter, plate reader; hit rate 0.35% among 340,000; in the data active = inhibition above about 52%; also: 0 = median of the neutral control wells
# PrPC surface inh: cell surface PrPC inhibition, primary TR-FRET screen. P04156. TR-FRET read-out. inhibition, % at 13.8 µM. hit rate 0.43% among 370,000; in the data active = inhibition above about 24%; also: 0% = median of the test wells and 100% = reference compound wells
# Numbers without * were called inactive; · = no result given.
SMILES,BJeLR viability,Mtb hypoxia rep,SARS 3CLpro inh,RecA intein inh,PrP 5UTR inh,PrPC surface inh
Cc1nn(-c2ccccc2)c(C)c1C1C(C#N)=C(N)Oc2n[nH]c(C)c21 (stereo not given),7.2,5.5,-0.2,62.5*,-5.8,0.5
CC1=C(C)/C(=N\OS(=O)(=O)c2ccccc2)C=CC1=O,84.3*,·,-2.5,41.4*,-15.6,·
CCN(CC)CCN1C(=O)/C(=C\c2ccc(Cl)c([N+](=O)[O-])c2)SC1=Nc1ccc(OC)cc1,87.7*,3.9,-1.0,11.1,6.5,-23.8
COc1nc(NC(C)C)nc(N(C#N)CN2C(=O)c3ccccc3S2(=O)=O)n1,-12.4,-0.8,1.6,60.9*,-2.2,-2.8
Fc1cccc(C=NNC(=S)Nc2ccccc2Cl)c1,·,0.7,·,·,·,·
COc1cccc2c1C(=O)C[C@]1(CCCCC1C)O2 (stereo not given in full),·,25.5,·,·,·,·
CC(CC(=O)Nc1ccc(N(C)C)cc1)=NNC(=O)c1ccc([N+](=O)[O-])cc1Cl,·,2.2,·,·,·,·
O=C(NCCN1Cc2ccccc2C1=O)c1cccs1,4.8,·,0.2,-3.9,-15.3,-2.3
Cn1c(NC2CCCCC2)cc(=O)n(C)c1=O,-4.9,12.4,-6.4,0.0,-27.0,-4.4
COc1ccc(OC)c(N(C(=O)c2snc(C(N)=O)c2N)C(C(=O)NCc2ccccc2)c2ccc(O)cc2)c1 (stereo not given),1.7,14.7,0.4,-2.9,-0.3,-15.1
O=[N+]([O-])c1nn(-c2cccc(Cl)c2)n(O)c1=NCc1cccnc1,6.6,57.2*,0.1,-4.0,-4.5,-21.4
COC(=O)CC1c2ccccc2S(=O)(=O)N1C(C)C (stereo not given),·,14.2,·,·,·,·
Cc1ccc(NC(=S)NC(=O)c2sc3ccccc3c2Cl)c(C(=O)O)c1,-1.5,·,2.1,3.4,·,·
CC(C)(C)c1nnc(N/N=C/c2cc(Br)ccc2O)n(N)c1=O,85.4*,·,2.8,12.1,39.3,-5.2
CC1=CC(=C2C(=O)c3ccccc3C2=O)C=C(C)N1C,12.4,6.6,0.5,5.0,-48.4,-29.1
Cc1cn(CC(=O)NCCCc2ccccc2)c(=O)[nH]c1=O,·,·,·,·,-14.0,-2.9
O=C(CCl)Nc1cc(SCC(O)CO)cc([N+](=O)[O-])c1 (stereo not given),81.0*,-1.6,6.4,15.6,13.8,-15.6
N#C/C(=C(/O)CCl)c1nc2ccccc2[nH]1,-2.9,·,5.1,-3.9,-16.4,26.8*
O=C(CCN1C(=O)/C(=C/c2ccccc2)SC1=S)NCCCN1CCOCC1,-9.4,-3.8,-4.3,·,-19.0,-4.5
CCOC(=O)[C@]12Cc3cc(C)ccc3[C@H]1N(C1CCCCC1)C(=O)c1cc(OC)ccc12,·,·,·,·,·,38.2*
CCn1c(O)c(N=Nc2cccc(S(=O)(=O)N3CCOCC3)c2)c(=O)n(CC)c1=S,-11.9,14.7,8.0,59.0*,-24.0,-1.3
O=C(CCN1C(=O)/C(=C/c2ccccc2)SC1=S)Nc1cccnc1,-6.7,6.6,2.9,1.1,-10.8,-8.3
Cc1cc2nc(Sc3c([N+](=O)[O-])nc(C)n3Cc3ccccc3)[nH]c2cc1C,-0.9,6.3,-0.8,46.4*,-12.1,15.1
COc1ccccc1/C=C/C=NNC(=O)CCn1cnc2ccccc21,·,4.0,·,·,·,·
Cc1c(C(=O)N2CCN(S(=O)(=O)c3cccs3)CC2)oc2ccc(F)cc12,·,-5.9,·,·,-1.1,2.6
SMILES,BJeLR viability,Mtb hypoxia rep,SARS 3CLpro inh,RecA intein inh,PrP 5UTR inh,PrPC surface inh
COc1ccc(S(=O)(=O)N(C)CC2Oc3ccc(NC(=O)C4CC4)cc3C(=O)N(C(C)CO)CC2C)cc1 (stereo not given),·,14.0,·,·,·,·
CC1=C(C=NNc2ccc([N+](=O)[O-])cc2[N+](=O)[O-])C(C)(C)CCC1,·,3.0,·,·,·,·
O=C1C=C(c2ccccc2)C[C@H](c2cccs2)[C@H]1n1nnc([N+](=O)[O-])n1,62.2*,·,1.0,1.1,-55.0,6.8
CCOC(=O)C1C2COc3ccc(Br)cc3C2N2C(=O)N(c3cccc(Cl)c3)C(=O)[C@@]12C (stereo not given in full),·,2.4,·,·,·,·
S=c1nc(C2COc3ccccc3O2)[nH][nH]1 (stereo not given),3.6,6.3,2.3,-0.6,-51.2,-9.5
O=C(/C=C/c1ccccc1)c1ccc2c3c(cccc13)CC2,-7.6,25.2,0.2,33.9*,-90.3,-5.5
O=C(NN=Cc1ccc2c(c1)OCO2)C(=O)Nc1cccc(Cl)c1,·,-1.6,·,·,·,·
CC(Sc1ccccn1)C(=O)Nc1ccc2c(c1)OCCO2 (stereo not given),·,3.9,·,·,-17.4,6.5
CCOc1ccccc1Nc1nc(-c2sc(NC(=O)c3ccc([N+](=O)[O-])cc3)nc2C)cs1,77.5*,·,1.5,2.6,·,·
CCCCCCCCCn1c2c(c(=N)c3c1CCC3)CCCC2,47.5,·,-1.0,·,-14.0,·
CC(=O)Nc1ccc(NC(=O)CSc2ncc(C(=O)Nc3ccc(Cl)cc3)c(=O)n2C)cc1,-7.3,6.0,·,23.4,-23.4,·
O=C(NN=Cc1ccc([N+](=O)[O-])o1)C(O)c1ccccc1 (stereo not given),·,24.4*,·,·,·,·
Nc1ccc(C(=O)O)c(O)c1,2.9,·,1.9,0.6,-18.5,-2.7
CC(O)CC#Cc1ccc2oc(=O)c(-n3cc(-c4ccsc4)nn3)cc2c1 (stereo not given),·,5.7,·,·,·,·
[O-]/C(=C(\C(=S)Nc1cccc2ccccc12)[n+]1cccc(CO)c1)c1ccc(Cl)s1,·,-2.3,2.0,·,-53.2,-10.1
CON(C)C(=O)CC1CC(OC(=O)c2ccc([N+](=O)[O-])cc2)CN1C(=O)OC(C)(C)C (stereo not given),·,-1.7,·,·,·,·
O=P(CCCCCCCCCP(=O)(c1ccccc1)c1ccccc1)(c1ccccc1)c1ccccc1,2.3,-1.4,7.3,60.2*,-9.2,6.3
Cc1nn(C)c(C)c1C1C(C#N)=C(N)Oc2n[nH]c(C)c21 (stereo not given),7.8,-1.2,0.9,43.5*,-24.3,3.8
COc1ccc(C2CC(c3cccs3)=NN2C(=O)c2ccccc2)cc1OC (stereo not given),2.1,10.7,-2.6,1.0,-4.3,-10.6
O=c1[nH]cnc(O)c1C(c1ccc(Br)cc1)c1c(O)nc[nH]c1=O,7.1,2.6,-4.8,2.2,-19.8,3.5
COc1ccc(CCNC(=O)c2cc(-c3ccccn3)nc3ccccc23)cc1,·,29.9*,·,·,-16.0,-10.9
C#Cc1ccc(C2C=C(C(=O)O)OC(OCCCCO)C2)cc1 (stereo not given),·,4.3,·,·,·,·
O=c1c(Cl)c(Cl)cnn1Cc1ccc(F)cc1,-6.5,·,-2.2,35.3*,3.0,0.5
CC(C)CCn1c(=O)c2ccccc2n2c(CCl)nnc12,0.6,36.1*,4.4,·,6.1,1.1
O=C(O)c1ccccc1NC(=S)NC(=O)c1sc2ccccc2c1Cl,·,9.9,2.3,-3.6,-20.3,26.1*
SMILES,BJeLR viability,Mtb hypoxia rep,SARS 3CLpro inh,RecA intein inh,PrP 5UTR inh,PrPC surface inh
C/C(=N\Nc1ccc2nncn2n1)c1ccccn1,62.5*,·,-2.9,-2.5,·,16.5
COc1ccccc1/C=C1\SC(=O)N(CCC(=O)NCCCn2ccnc2)C1=O,82.6*,4.6,4.8,1.4,-42.7,-13.2
O=C(N/N=C/c1ccc([N+](=O)[O-])o1)c1cc2ccccc2o1,67.6*,·,1.7,4.3,1.9,-6.5
CC(=O)NC1C(=O)N(CCN2CCOCC2)c2ccc(C)cc21 (stereo not given),2.9,8.6,53.7*,65.5*,-10.6,·
Cc1ccc(C2C(C#N)=C(N)Oc3n[nH]c(-c4ccccc4)c32)o1 (stereo not given),-1.1,·,-4.3,87.5*,-6.3,10.6
Cc1cc(N2CCN(C)CC2)nc2ccc(NC(=S)N3CCCCC3)cc12,-8.9,11.8,1.1,-7.1,-39.3,-2.9
